F508del corr: correctors of CFTR F508del function in bronchial epithelial cells. AID 720511. hit rate 0.36% among 350,000. CFBE cells, YFP halide quenching; stimulated with forskolin plus potentiator P3; % fluorescence drop versus neutral controls. activity (quench increase), % at 7.58 µM;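 active = mean added fluorescence quench of at least 8% versus neutral control, with both replicates also reaching 8%; inconclusive = only one of the mean or replicate conditions met; inactive = mean below 8% and not both replicates reaching 8%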;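 note: cells transiently co-express mutant CFTR-F508del with the halide-sensitive YFP; corrector assay measuring rescue of mutant channel to the surface after 24 h compound exposure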
Wnt bcat act: activates Wnt/beta-catenin signaling in a reporter cell assay; activator, plate reader; activation, % at 9.35 µM; hit rate 1.2% among 300,000; AID 743398; in the data active = activation above about 30%, passing the limit was not always enough; inconclusive = no clear call, values can overlap the other calls;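 note: 0% = neutral control wells and 100% = positive control wells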
HIV Env fusion: HIV envelope-mediated fusion inhibition | HeLa-JRFL Env/CEM21 cell fusion, luciferase | inhibition, % at 12.3 µM | hit rate 1.1% among 360,000 | AID 651610;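 active = mean replicate inhibition score of at least 50 and every replicate individually at or above 50; inconclusive = only one of the two criteria met; inactive = mean below 50 and not all replicates reaching 50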;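 note: 0% = plate neutral controls and 100% = maraviroc near 300 nM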
GSIS activator: GLuc luminescence reporter in INS-1E cells, primary screen for activators of glucose-dependent secretion of insulin. activation, % at 16.6 µM. hit rate 0.61% among 370,000. INS-1E GLuc reporter insulin secretion, 2-3 h;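 active = lowest replicate activation of at least 40%, so every replicate reaches that level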;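 note: 0% = median of neutral control wells and 100% = median of IBMX positive control wells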
MITF act: increases MITF-driven TRPM1 promoter luciferase signal. SK-MEL-5 TRPM1-promoter luciferase, 24 h; % of positive control, neutral wells = 0. activation, % at 12.5 µM. hit rate 0.75% among 300,000. AID 588334;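 active = mean activation of at least 80% with every replicate also reaching 80%; inconclusive = mean reaches 80% but some replicate falls short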;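 note: 0% = neutral control wells and 100% = parthenolide positive control wells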
* = called active by the depositor; ? = inconclusive; / = no result shown; ! = not active in a repeat; [ ] = remark or other dose. Shown are actives, neighbours in structure and some others; about 2.7% of the full set was active somewhere.

SMILES	F508del corr	Wnt bcat act	HIV Env fusion	GSIS activator	MITF act
COC(=O)Cc1csc(Nc2ccccc2Cl)n1	-1	17	/	/	94*
Cc1noc(C)c1S(=O)(=O)Nc1ccc2c(c1)CC(=O)N([C@H](C)CO)C[C@H](C)[C@@H](CN(C)C(=O)Nc1ccc(F)cc1)O2	-1	/	-5[16.7 µM]	-1	/
C[C@H](CO)N1C[C@H](C)[C@H](CN(C)Cc2ccc(C(F)(F)F)cc2)OCCCC[C@H](C)Oc2ccc(NC(=O)Nc3ccc(C(F)(F)F)cc3)cc2C1=O	3	/	66*[16.7 µM]	21	/
CS(=O)(=O)N1C[C@H](O)COC[C@@H]2O[C@H](CC(=O)NCc3ccc(-c4ccccc4)cc3)CC[C@H]21	-1	/	/	-17	/
COc1ccc(Cn2c(=O)c3[nH]cnc3n(-c3ccccc3C)c2=O)cc1	/	0	9	64*	-17
CSc1cccc(NC(=O)c2cnn3ccccc23)c1	0	40*	-94	/	104*
C[C@H](CO)N1C[C@H](C)[C@@H](CN(C)CC2CCCCC2)Oc2c(NC(=O)Nc3ccc(C(F)(F)F)cc3)cccc2C1=O	4	/	/	-4	/
Cc1noc(C)c1NC(=O)N(C)C[C@H]1OCCCC[C@H](C)Oc2ccc(NC(=O)c3ccccc3)cc2C(=O)N([C@H](C)CO)C[C@@H]1C	-1	/	68*[16.7 µM]	-5	/
COc1ccc(S(=O)(=O)Nc2ccc3c(c2)C(=O)N([C@H](C)CO)C[C@@H](C)[C@H](CN(C)C(=O)Nc2ccccc2)OCCCC[C@H](C)O3)cc1	/	/	/	-18	/
COc1ccc(NC(=O)N(C)C[C@@H]2OCCCC[C@H](C)Oc3ccc(NC(=O)Nc4c(C)noc4C)cc3C(=O)N([C@@H](C)CO)C[C@@H]2C)cc1	-3	/	-7[16.7 µM]	-17	/
Cc1ccccc1NC(=O)c1nnn(-c2ccc3c(c2)OCCO3)c1N	1	36*	-92	1	86*
COc1cccc(C(=O)O/N=C(\N)c2ccc([N+](=O)[O-])cc2)c1OC	/	/	/	/	84*
COc1cccc2sc3cc(C#Cc4ccccn4)ccc3c(=O)c12	4	13	-25	22	101*
CNC[C@@H]1OCCCC[C@H](C)Oc2ccc(NC(=O)NC3CCCCC3)cc2C(=O)N([C@@H](C)CO)C[C@H]1C	1	/	-11[16.7 µM]	17	/
O=C(C1CCCC1)N1[C@@H](CO)[C@@H]2c3ccccc3N(S(=O)(=O)c3ccc(F)cc3)C[C@@H]21	4	/	/	-5	/
Cc1ccc(S(=O)(=O)N(C)C[C@H]2OCCCC[C@H](C)Oc3ccc(NS(=O)(=O)c4ccccc4)cc3C(=O)N([C@@H](C)CO)C[C@H]2C)cc1	3	/	-33[16.7 µM]	7	/
CC(=O)Oc1ccc(-c2csc(Nc3ccccn3)n2)cc1	3	61*	-146	8	/
O=C(Nc1ccccc1C(=O)Nc1ccc(Br)cn1)c1ccccc1Cl	5	0	/	-3	9
O=C(NCC[C@H]1CC[C@@H](NC(=O)C2CC2)[C@@H](CO)O1)c1cnccn1	-1	/	10[16.7 µM]	2	/
Cc1ccc(C2=N/C(=C/N3CCOCC3)C(=O)O2)cc1	/	/	-65	/	92*
COc1ccc(C2/C(=C(/O)c3ccc(C)cc3)C(=O)C(=O)N2c2ccccn2)cc1 (stereo unspecified)	-1	2	-11	5	12
Cc1ccc(Sc2ncccc2N)cc1	-2	7	1	-44	/
CCCN(CCC)C(=O)CSc1nc2ccccc2c(=O)n1CC1COc2ccccc2O1 (stereo unspecified)	/	-12	26	/	/
CCCCOc1ccc(-c2nc(-c3cccnc3)no2)cc1	/	/	/	/	99*
Cc1ccc(S(=O)(=O)N(C)C[C@@H]2Oc3ccc(NC(=O)Nc4c(C)noc4C)cc3C(=O)N([C@H](C)CO)C[C@@H]2C)cc1	0	/	-151[16.7 µM]	7	/
SMILES	F508del corr	Wnt bcat act	HIV Env fusion	GSIS activator	MITF act
COc1cccc(OCc2nc3c4cnn(-c5ccccc5)c4ncn3n2)c1	/	/	/	57*	17
COc1cccc(Nc2nc(CN)cs2)n1	7	-9	57*	/	/
CCCC(=O)Nc1ccc(Oc2ccc(NC(=O)CCC)cc2)cc1	/	-5	-10	/	-2
Cc1ccccc1Cn1c(C(=O)OC(C)C)cc2c1ccn2C	/	-1	54*	/	/
c1ccc2c(NCC3CCCO3)nc(N3CCCCC3)nc2c1 (stereo unspecified)	-2	3	10	45*	-4
CC1(Cc2cc(Cl)ccc2C(F)(F)F)C(=O)Nc2cc(C(F)(F)F)ccc21 (stereo unspecified)	3	-11	-42	298*	/
O=C(O)c1cccc(N/N=C/c2sc(N3CCOCC3)nc2-c2ccccc2)c1	/	/	/	42*	39
COc1ccc(NC(=O)N(C)C[C@@H]2Oc3ccc(NC(=O)CCN4CCOCC4)cc3CC(=O)N([C@@H](C)CO)C[C@H]2C)cc1	-1	/	/	16	/
O=C(CSC1=NNC(c2ccccn2)S1)Nc1cccc(Cl)c1 (stereo unspecified)	0	-4	22	/	/
COc1cc2sc3ccc(C#Cc4ccc(N)cc4)cc3c(=O)c2cc1OC	0	-5	-23	58*	9
COc1ccc(NC(=O)Nc2ccc3c(c2)[C@H]2C[C@H](CC(=O)NCc4ccccn4)O[C@@H](CO)[C@H]2O3)cc1	-1	/	2[16.7 µM]	9	/
Cc1ccc(/C=C/c2nnc(-c3ccccc3)o2)cc1	/	/	/	/	57
C[C@@H]1CN([C@H](C)CO)C(=O)c2cc(NC(=O)Nc3ccc(C(F)(F)F)cc3)ccc2O[C@@H](C)CCCCO[C@H]1CN(C)C(=O)c1ccccc1	3	/	56*[16.7 µM]	4	/
C[C@@H]1CN([C@@H](C)CO)C(=O)c2cc(NC(=O)c3ccccc3)ccc2O[C@@H](C)CCCCO[C@H]1CN(C)Cc1ccc(C(=O)O)cc1	0	/	62*[16.7 µM]	8	/
CC(=O)NCCNc1nc(NC(C)C)nc2ccsc12	-1	-1	-13	3	/
Cc1ccc(-c2noc(-c3cccs3)n2)cc1	-2	25	/	-7	17
O=C(NCC[C@@H]1CC[C@H](NC(=O)C2CCCC2)[C@H](CO)O1)c1cc(Cl)cc(Cl)c1	1	/	4[16.7 µM]	7	/
O=C(N/N=C/c1ccc(Br)s1)c1ccco1	-2	43*	-38	-6	?
O=C(Nc1cccc(-c2csc(Nc3cccc(C(F)(F)F)c3)n2)c1)c1cc([N+](=O)[O-])cc(C(F)(F)F)c1	3	-10	15	3	-35
C(=N\Nc1nc(Nc2ccccc2)nc(N2CCOCC2)n1)/c1c[nH]c2ccccc12	/	-1	70*	/	/
O=C(CSC1=NNC(c2ccccn2)S1)Nc1ccccc1 (stereo unspecified)	11*	-1	31	/	/
CCOC(=O)COc1ccc(S(=O)(=O)NCc2ccncc2)cc1	/	/	/	/	-4
Cc1nc2ccc(-c3nc4ccccc4o3)cc2[nH]1	/	/	-423	/	59
O=C(NCc1ccccn1)Nc1cccc(Cl)c1	-3	38*	/	-16	136*
COc1ccc(NC(=O)N(C)C[C@@H]2Oc3c(NC(=O)c4ccc(-c5nccs5)cc4)cccc3C(=O)N([C@@H](C)CO)C[C@H]2C)cc1	2	/	9[16.7 µM]	31	/
C[C@H]1CN([C@@H](C)CO)S(=O)(=O)c2ccc(C#Cc3cccc(F)c3)cc2O[C@H]1CN(C)S(=O)(=O)c1ccccc1F	2	/	2[16.7 µM]	5	/
COc1ccc([C@H]2CC=CC[C@H](C)Oc3ccccc3C(=O)N(C)[C@H](C)C(=O)N2)c(OC)c1 (mixture of isomers)	/	/	/	-20	/

Compound activity (PubChem)
